Laboratory results as given in publication PMC4336329 (PLoS ONE, 2015).
Screen size: about 310,000 compounds; about 14,000 (4.5%) showed an effect of 50% or more. The effect is printed as a negative number. The full list was thinned out, with strong results kept by preference.

The molecules below were run against human ether-à-go-go-related gene (hERG) potassium channel (human, UniProt Q12809) (assay: primary screen, population patch clamp on CHO cells stably expressing hERG; higher = less effect of the substance).
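Note: peak tail current of the secondary pulse compared with the same well before compound.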

human ether-à-go-go-related gene (hERG) potassium channel, sequence (Q12809 whole entry, looked up): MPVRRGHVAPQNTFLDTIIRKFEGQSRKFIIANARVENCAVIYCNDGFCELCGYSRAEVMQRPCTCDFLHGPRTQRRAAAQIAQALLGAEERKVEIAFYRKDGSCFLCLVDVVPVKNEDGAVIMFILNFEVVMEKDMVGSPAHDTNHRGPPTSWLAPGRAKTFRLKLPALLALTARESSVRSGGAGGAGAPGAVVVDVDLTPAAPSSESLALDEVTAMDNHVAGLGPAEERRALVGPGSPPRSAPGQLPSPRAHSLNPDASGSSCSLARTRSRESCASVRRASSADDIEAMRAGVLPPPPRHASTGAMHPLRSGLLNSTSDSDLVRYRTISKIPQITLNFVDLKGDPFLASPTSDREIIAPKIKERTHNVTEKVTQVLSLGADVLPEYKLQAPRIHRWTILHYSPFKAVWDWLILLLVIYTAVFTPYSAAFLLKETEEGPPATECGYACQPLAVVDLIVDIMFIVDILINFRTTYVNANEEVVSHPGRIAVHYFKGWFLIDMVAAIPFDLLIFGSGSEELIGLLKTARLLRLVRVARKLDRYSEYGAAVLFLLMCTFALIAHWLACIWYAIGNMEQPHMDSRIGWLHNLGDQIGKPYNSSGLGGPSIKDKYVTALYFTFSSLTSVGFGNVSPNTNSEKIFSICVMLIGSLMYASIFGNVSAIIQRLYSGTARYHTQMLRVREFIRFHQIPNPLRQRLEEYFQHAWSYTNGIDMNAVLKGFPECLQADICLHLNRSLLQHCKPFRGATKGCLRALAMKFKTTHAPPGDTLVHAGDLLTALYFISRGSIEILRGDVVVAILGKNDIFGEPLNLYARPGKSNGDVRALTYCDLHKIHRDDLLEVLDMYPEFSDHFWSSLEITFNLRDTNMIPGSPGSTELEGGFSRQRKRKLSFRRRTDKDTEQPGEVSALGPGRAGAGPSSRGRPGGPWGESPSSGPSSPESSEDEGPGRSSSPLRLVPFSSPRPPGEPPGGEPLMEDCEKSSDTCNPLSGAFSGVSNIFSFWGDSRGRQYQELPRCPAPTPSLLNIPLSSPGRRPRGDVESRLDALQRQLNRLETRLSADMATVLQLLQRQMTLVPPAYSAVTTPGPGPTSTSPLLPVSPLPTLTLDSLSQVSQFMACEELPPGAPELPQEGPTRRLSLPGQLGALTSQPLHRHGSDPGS

SMILES	hERG current change (%, negative = inhibition) at 10uM
COc1ccc(CN2CCCC(C(=O)c3cccc(C(F)(F)F)c3)C2)cc1O (stereo not shown)	-62.2%
NC(=O)c1ccc(CN2CCC(Cc3ccccc3)CC2)cc1	-57.1%
CN(C)CCCN(C(=O)c1ccco1)c1nc2c(F)cccc2s1.Cl	-73.2%
CN(C)C(=O)C(Sc1ccc(S(=O)(=O)N2CCCC2)cn1)c1ccccc1 (stereo not shown)	-13.4%
CCn1c(SCC(=O)N/N=C/C=C/c2ccco2)nnc1-c1ccccc1	-34.7%
COc1ccc(OCCOCCN2CCN(C)CC2)cc1.O=C(O)C(=O)O	-6.29%
CCOc1ccc(N2C(=O)/C(=C/c3ccco3)N(C)C2=S)cc1	-4.46%
CC(=O)C1C2c3ccccc3OC1(C)N=c1s/c(=C/c3cn(C)nc3C)c(=O)n12 (stereo not shown)	-0.454%
COC(=O)C1=C(C)N(Cc2ccccc2)C(=NCc2cc(OC)c(OC)c(OC)c2)N[C@H]1c1ccccc1	-27.8%
CCN(CC)CCNC(=S)Nc1ccc2nc(N3CCN(CC)CC3)cc(C)c2c1	11.2%
COCCCNC(=O)CSc1nc2cc(C(=O)NCCOC)ccc2c(=O)n1Cc1ccc2c(c1)OCO2	-4.37%
COCCn1c(CN(Cc2ccccc2)Cc2ccccc2)nc2c1c(=O)n(C)c(=O)n2C	-62.8%
COc1ccc(C(=O)Nc2ccc3ccccc3n2)c(OC)c1OC	17.8%
COc1ccc2nc(NCc3ccccc3)[nH]c2c1	-25.4%
O=C(COC(=O)C1=NN(c2ccccc2)C(=O)CC1)Nc1ccc([N+](=O)[O-])cc1C(F)(F)F	5.08%
CNC(=O)CSc1nnc(-c2ccco2)n1-c1cccc(C)c1	-4.75%
Cc1ccc(C)c(OCC(O)CN2CCN(CCN3C(=O)c4cccc5cccc(c45)C3=O)CC2)c1.Cl (stereo not shown)	-67.3%
CC(C)NC(=O)CN1C(=O)C(=O)c2ccccc21	-9.78%
CC(C)n1cc(C(=O)N2CCCC(N3CCN(c4ccc(F)cc4)CC3)C2)cn1 (stereo not shown)	-34.9%
CCCCC(=O)NC(c1ccco1)c1c(O)ccc2ccccc12 (stereo not shown)	-2.6%

SMILES	hERG current change (%, negative = inhibition) at 10uM
CC(=O)c1c(C)[nH]c(C(=O)NCCC2=CCCCC2)c1C	4.77%
Cc1cc2nc(-c3ccc4c(c3)CCC4)ccn2n1	-2.72%
CC(=O)c1ccc(-c2ccc(C(=O)NC3CC(C)(C)NC(C)(C)C3)o2)cc1	-122%
CCc1cc(=O)oc2c(CNC(Cc3ccccc3)C(=O)O)c(O)ccc12 (stereo not shown)	9.3%
CCCN(CC(=O)Nc1ccccc1C)C(=O)CC(NC(=O)c1ccccc1)c1ccccc1 (stereo not shown)	-52.7%
Cc1ccc(C(=O)O/N=C(\c2ccccc2)c2cccnc2)cc1	-18.7%
CN1CCN(C(=O)C2CCCN(S(=O)(=O)c3ccc(F)cc3)C2)CC1 (stereo not shown)	19.9%
CCOC(=O)C1(P(=O)(c2ccc(Cl)cc2)c2ccc(Cl)cc2)CCC1	-25.2%
Cl.Fc1ccc(-c2ccc(CNCc3ccccn3)o2)cc1	-25.4%
CCC(C)NC(=S)N(CCc1ccccc1)Cc1cc2cc(OC)c(OC)cc2[nH]c1=O (stereo not shown)	-32.4%
Cc1nc2cc(C(=O)O)ccc2s1	5.41%
CCCCc1ccc(NC(=O)C(=O)NCCN2CCN(C(=O)c3ccc([N+](=O)[O-])cc3)CC2)cc1	-22.4%
CSc1ncccc1C(=O)N1CCCC(CCC(=O)NCc2ccccc2F)C1 (stereo not shown)	6.52%
NS(=O)(=O)c1ccc(NC(=O)CN2CCCC2)cc1	3.7%
Cc1cccc(NC(=S)N2CCCC2)c1	11.1%
COc1ccc(N(CC(=O)Nc2ccccc2F)S(=O)(=O)c2ccc(OC)c(OC)c2)cc1	-24.2%
O=C(NCCN1CCOCC1)c1ccc(F)cc1	1.66%
O=C(COc1ccc(Cl)cc1)Nc1cc2c3c(c1)CC(=O)N3CCC2	-57.1%
CC1=Nc2ccccc2N=C(NC(=O)CSC(=S)N2CCN(C)CC2)C1c1ccccc1 (stereo not shown)	-24.2%
Nc1ccc(-c2nc3ccc(N)cc3[nH]2)cc1	7.85%

SMILES	hERG current change (%, negative = inhibition) at 10uM
O=C(Nc1ccccc1)N1CCCN(c2ccc(C(F)(F)F)cc2[N+](=O)[O-])CC1	-39.9%
O=C(C[n+]1cc(Br)cc2ccccc21)c1ccc(F)cc1.[Br-]	-41.6%
CS(=O)(=O)N(CCc1ccccc1)CC(=O)NCc1ccco1	-3.21%
O=C(Nc1ccc(N2CCN(Cc3ccccc3)CC2)cc1)c1cccnc1	-14.4%
CCCCn1c(SCC(=O)NC2CCS(=O)(=O)C2)nnc1-c1ccc(OC)cc1 (stereo not shown)	-4.68%
CS(=O)(=O)Nc1ccc(C(=O)N2CCCCC2)cc1	-3.35%
COc1ccccc1NC(=O)C1(C)Cc2ccccc2C(=O)O1 (stereo not shown)	-10.2%
COc1cc(OC)cc(C(=O)NCCNC(=O)c2ccccn2)c1	14.3%
Cc1ccc(N(CC(=O)NC2CCCC2)C(=O)CCCC(=O)Nc2ccccn2)cc1C	2.86%
COc1cc(NC(=O)COC(=O)CO/N=C(\C)c2ccc3c(c2)OCO3)cc(OC)c1	14.6%
CC(C)CCN1C(Nc2ccccc2)=NC[C@@H]1C	-9.63%
NC(=O)CSc1nnc(-c2ccccn2)n1Cc1ccco1	4.36%
CC[C@@H](CCC=C(C)C)C(=O)N(Cc1ccccc1)c1ccccc1	3.94%
Cc1cccc2sc(N(CCCN(C)C)C(=O)c3cc4ccccc4oc3=O)nc12.Cl	-54.6%
O=C(NC(=O)c1ccccc1)OCC1CCCN2CCCCC12 (stereo not shown)	-56.7%
C=CCNc1oc(-c2cccs2)nc1S(=O)(=O)c1ccccc1	-24.7%
Cc1ccccc1NNC(N)=S	5.65%
COc1ccc(C(=O)CSc2nnc(CN3CCCC3)n2-c2ccc(F)cc2)c(OC)c1	-23%
